PubChem BioAssay
Active and inactive are the calls of the source.

What was measured:
[1] = system: PRMT1 (protein arginine N-methyltransferase 1); assay: small molecules binding arginine methyltransferase PRMT1 – biochemical, small-molecule microarray, 635 nm fluorescence, primary screen (AID 1088); details: higher = more signal;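 further: binding of Prmt1 protein to compounds spotted on small-molecule microarray slides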
[2] = growth effects on S. cerevisiae YJM789 – YJM789 clinical isolate, OD600, 24 h, basal, primary screen (AID 1089); details: higher = more signal, called active from +8 up or from −8 down;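 further: growth of clinical yeast isolate S. cerevisiae YJM 789 seeded 1000 cells per well; test concentration not given here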
[3] = S. pombe growth modifiers, basal conditions – strain 972, OD600, 24 h, no modulator, primary screen (AID 1090);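 further: basal condition with compound alone and no growth modifier present; test concentration not given here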; details: S. pombe 972 growth, higher = more signal, called active from +8 up or from −8 down
[4] = budding yeast growth modifiers under rapamycin – strain BY4716, OD600, 96 h, primary screen (AID 1091); further: test concentration not given here; details: S. cerevisiae BY4716 + rapamycin, higher = more signal, called active from +8 up or from −8 down
[5] = molecular target: Torsin-1A-interacting protein 2 (Homo sapiens) (UniProt Q8NFQ8); assay: small molecules binding lysate-expressed LULL1 – cell lysate, human LULL1 lysate, 635/667 nm fluorescence, primary screen (AID 1092); details: small-molecule microarray, hLULL1 lysate binding, 635 nm fluorescence; higher = more signal;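 further: probe is lysate of COS7 cells overexpressing human LULL1; score merges per-feature 667 nm fluorescence with signal-to-noise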
[6] = optical density change of DRC41 E. coli – strain DRC41, OD650, 24 h, E. coli filamentation project, primary screen (AID 1093);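 further: MC1000 strain lacking acrAB efflux and sulA so SOS filamentation is blocked; test concentration not given here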; details: E. coli DRC41 growth, higher = more signal, called active from +8 up or from −8 down
[7] = probe aLefty2 binding to arrayed compounds – biochemical, biotinylated probe, 635/667 nm fluorescence, primary screen (AID 1094); details: small-molecule microarray, higher = more signal;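 further: score merges spot fluorescence near 667 nm with spot signal-to-noise ratio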
[8] = system: Noggin (protein binding on small-molecule microarray); assay: small molecules binding Noggin protein – biochemical, 635/667 nm fluorescence, primary screen (AID 1095); details: 635 nm fluorescence, higher = more signal;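 further: score merges 667 nm feature fluorescence with signal to noise over triplicate slides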
[9] = molecular target: Neurogenic locus notch homolog protein 3 (Homo sapiens) (UniProt Q9UM47); assay: small molecules binding NOTCH3 protein – biochemical, 635/667 nm fluorescence, primary screen (AID 1096); details: small-molecule microarray, 635 nm fluorescence, higher = more signal
[10] = probe aEGFR binding to arrayed compounds – biochemical, biotinylated probe, 635/667 nm fluorescence, primary screen (AID 1097); details: small-molecule microarray, higher = more signal;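 further: probe is a biotinylated anti-EGFR antibody binding compounds printed on slides; score combines fluorescence near 667 nm and signal to noise of each spot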
[11] = system: Plasmodium falciparum Sir2 (PF13_0152, Sir2A); assay: Plasmodium falciparum Sir2A binding compounds – biochemical, small-molecule microarray, 635 nm fluorescence, primary screen (AID 1098); details: fluorescence 635 nm, higher = more signal;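 further: score merges spot fluorescence intensity with its signal-to-noise ratio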
[12] = probe aDKK1 binding to arrayed compounds – biochemical, biotinylated probe, 635/667 nm fluorescence, primary screen (AID 1099); details: small-molecule microarray, higher = more signal;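 further: score merges 667nm spot fluorescence with signal to noise across triplicate slides; reference of the scale not given here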
[13] = probe aCHRDL2 binding to arrayed compounds – biochemical, biotinylated probe, 635/667 nm fluorescence, primary screen (AID 1100); details: small-molecule microarray, higher = more signal
[14] = change in splice reporter luminescence, either direction, cell-based, HEK293, spliceosome inhibition project, primary screen (AID 1101); details: HEK293 splicing luciferase reporter, 24 h, higher = more signal, called active from +8 up or from −8 down;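 further: HEK293 cells carrying a splicing-competent luciferase reporter gene; test concentration not given here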
[15] = molecular target: Fibroblast growth factor 10 (Homo sapiens) (UniProt O15520); assay: compounds binding fibroblast growth factor 10 – biochemical, small-molecule microarray, 635 nm fluorescence, primary screen (AID 1102); details: FGF10 binding, fluorescence 635 nm, higher = more signal
[16] = system: glycogen synthase kinase-3 (GSK3A per assay name; protocol says GSK3B); assay: compounds binding glycogen synthase kinase-3 – biochemical, small-molecule microarray, 635 nm fluorescence, GSK3A, primary screen (AID 1103); details: fluorescence 635 nm, higher = more signal; further: the record names both GSK3A and GSK3B
[17] = molecular target: Epidermal growth factor receptor (Homo sapiens) (UniProt P00533); assay: compounds binding epidermal growth factor receptor – biochemical, small-molecule microarray, 635 nm fluorescence, primary screen (AID 1104); details: EGFR binding, higher = more signal;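 further: score merges 667 nm emission intensity with spot signal to noise over triplicate slides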
[18] = molecular target: Follistatin-related protein 3 (Homo sapiens) (UniProt O95633); assay: compounds binding follistatin-related protein 3 – biochemical, small-molecule microarray, 635 nm fluorescence, primary screen (AID 1105); details: FSTL3 binding, higher = more signal;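 further: score merges emission near 667 nm and signal to noise per printed spot across three slides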
[19] = molecular target: Dickkopf-related protein 1 (Homo sapiens) (UniProt O94907); assay: small molecules binding DKK1 protein – biochemical, small-molecule microarray, 635 nm fluorescence scan, primary screen (AID 1106); details: higher = more signal;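 further: score merges emission near 667 nm with signal to noise over three replicate slides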
[20] = system: Inhibin beta A chain (activin A); assay: small molecules binding activin A – biochemical, small-molecule microarray, 635 nm fluorescence scan, primary screen (AID 1107); details: INHBA, higher = more signal;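 further: mouse activin A protein probed at 4.33 µg/mL on printed slides; score merges bound-protein fluorescence near 667 nm with spot signal-to-noise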

Chain of Neurogenic locus notch homolog protein 3 (Homo sapiens) (Q9UM47 whole entry, looked up): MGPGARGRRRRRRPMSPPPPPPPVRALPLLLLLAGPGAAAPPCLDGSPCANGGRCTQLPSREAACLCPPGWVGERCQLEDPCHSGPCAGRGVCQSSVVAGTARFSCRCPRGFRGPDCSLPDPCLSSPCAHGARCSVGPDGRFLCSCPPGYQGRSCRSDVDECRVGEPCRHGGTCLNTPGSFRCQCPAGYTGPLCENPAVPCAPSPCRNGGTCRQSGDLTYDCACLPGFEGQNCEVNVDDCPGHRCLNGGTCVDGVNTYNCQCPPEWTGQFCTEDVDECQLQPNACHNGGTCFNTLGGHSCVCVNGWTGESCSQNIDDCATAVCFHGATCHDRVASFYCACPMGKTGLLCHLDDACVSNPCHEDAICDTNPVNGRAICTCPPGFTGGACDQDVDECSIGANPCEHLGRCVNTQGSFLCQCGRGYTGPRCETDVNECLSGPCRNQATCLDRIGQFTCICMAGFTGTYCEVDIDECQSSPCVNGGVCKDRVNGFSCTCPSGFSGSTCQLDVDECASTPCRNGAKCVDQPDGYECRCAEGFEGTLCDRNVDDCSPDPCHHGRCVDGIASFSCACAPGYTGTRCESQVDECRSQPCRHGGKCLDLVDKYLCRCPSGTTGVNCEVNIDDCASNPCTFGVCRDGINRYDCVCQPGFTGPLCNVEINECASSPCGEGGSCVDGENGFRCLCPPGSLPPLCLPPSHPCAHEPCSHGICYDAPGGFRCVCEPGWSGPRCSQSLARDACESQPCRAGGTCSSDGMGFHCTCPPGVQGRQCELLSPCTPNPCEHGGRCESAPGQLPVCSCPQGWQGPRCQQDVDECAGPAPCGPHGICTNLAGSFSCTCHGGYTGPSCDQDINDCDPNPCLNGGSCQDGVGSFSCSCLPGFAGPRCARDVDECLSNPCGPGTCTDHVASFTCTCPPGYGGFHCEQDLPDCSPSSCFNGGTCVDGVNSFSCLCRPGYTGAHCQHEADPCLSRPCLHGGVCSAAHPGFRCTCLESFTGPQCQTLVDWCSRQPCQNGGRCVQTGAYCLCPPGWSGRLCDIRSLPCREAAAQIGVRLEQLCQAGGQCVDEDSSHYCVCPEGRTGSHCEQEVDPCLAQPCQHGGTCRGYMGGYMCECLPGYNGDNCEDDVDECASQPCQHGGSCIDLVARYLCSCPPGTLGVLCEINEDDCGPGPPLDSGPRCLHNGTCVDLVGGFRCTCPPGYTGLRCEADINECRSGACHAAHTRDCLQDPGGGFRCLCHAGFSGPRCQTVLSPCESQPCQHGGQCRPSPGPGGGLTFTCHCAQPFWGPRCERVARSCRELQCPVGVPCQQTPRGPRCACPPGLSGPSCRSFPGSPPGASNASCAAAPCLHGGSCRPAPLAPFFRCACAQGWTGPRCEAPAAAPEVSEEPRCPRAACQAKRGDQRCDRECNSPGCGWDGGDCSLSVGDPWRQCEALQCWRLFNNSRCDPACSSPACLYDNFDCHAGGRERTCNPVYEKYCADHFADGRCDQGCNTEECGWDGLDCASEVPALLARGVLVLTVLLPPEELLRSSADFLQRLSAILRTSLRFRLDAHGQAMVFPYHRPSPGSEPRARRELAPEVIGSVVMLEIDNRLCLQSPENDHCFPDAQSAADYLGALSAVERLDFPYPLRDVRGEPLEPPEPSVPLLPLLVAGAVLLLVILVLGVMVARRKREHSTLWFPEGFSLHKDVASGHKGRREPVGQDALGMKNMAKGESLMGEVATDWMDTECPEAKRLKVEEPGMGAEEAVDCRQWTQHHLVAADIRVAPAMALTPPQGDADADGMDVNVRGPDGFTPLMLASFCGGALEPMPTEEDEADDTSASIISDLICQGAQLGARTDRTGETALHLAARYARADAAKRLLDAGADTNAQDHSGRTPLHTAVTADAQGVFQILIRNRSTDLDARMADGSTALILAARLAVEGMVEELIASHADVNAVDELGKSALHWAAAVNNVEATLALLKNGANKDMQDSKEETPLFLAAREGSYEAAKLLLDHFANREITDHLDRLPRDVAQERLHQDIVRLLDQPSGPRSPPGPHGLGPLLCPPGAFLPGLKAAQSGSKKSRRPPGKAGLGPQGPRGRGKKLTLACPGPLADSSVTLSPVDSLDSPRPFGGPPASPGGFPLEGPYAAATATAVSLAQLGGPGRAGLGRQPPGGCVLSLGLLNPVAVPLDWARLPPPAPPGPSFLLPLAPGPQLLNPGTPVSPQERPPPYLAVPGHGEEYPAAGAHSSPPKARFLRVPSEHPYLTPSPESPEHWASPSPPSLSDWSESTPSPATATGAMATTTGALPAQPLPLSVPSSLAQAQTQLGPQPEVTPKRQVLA
Chain of Epidermal growth factor receptor (Homo sapiens) (P00533 whole entry, looked up): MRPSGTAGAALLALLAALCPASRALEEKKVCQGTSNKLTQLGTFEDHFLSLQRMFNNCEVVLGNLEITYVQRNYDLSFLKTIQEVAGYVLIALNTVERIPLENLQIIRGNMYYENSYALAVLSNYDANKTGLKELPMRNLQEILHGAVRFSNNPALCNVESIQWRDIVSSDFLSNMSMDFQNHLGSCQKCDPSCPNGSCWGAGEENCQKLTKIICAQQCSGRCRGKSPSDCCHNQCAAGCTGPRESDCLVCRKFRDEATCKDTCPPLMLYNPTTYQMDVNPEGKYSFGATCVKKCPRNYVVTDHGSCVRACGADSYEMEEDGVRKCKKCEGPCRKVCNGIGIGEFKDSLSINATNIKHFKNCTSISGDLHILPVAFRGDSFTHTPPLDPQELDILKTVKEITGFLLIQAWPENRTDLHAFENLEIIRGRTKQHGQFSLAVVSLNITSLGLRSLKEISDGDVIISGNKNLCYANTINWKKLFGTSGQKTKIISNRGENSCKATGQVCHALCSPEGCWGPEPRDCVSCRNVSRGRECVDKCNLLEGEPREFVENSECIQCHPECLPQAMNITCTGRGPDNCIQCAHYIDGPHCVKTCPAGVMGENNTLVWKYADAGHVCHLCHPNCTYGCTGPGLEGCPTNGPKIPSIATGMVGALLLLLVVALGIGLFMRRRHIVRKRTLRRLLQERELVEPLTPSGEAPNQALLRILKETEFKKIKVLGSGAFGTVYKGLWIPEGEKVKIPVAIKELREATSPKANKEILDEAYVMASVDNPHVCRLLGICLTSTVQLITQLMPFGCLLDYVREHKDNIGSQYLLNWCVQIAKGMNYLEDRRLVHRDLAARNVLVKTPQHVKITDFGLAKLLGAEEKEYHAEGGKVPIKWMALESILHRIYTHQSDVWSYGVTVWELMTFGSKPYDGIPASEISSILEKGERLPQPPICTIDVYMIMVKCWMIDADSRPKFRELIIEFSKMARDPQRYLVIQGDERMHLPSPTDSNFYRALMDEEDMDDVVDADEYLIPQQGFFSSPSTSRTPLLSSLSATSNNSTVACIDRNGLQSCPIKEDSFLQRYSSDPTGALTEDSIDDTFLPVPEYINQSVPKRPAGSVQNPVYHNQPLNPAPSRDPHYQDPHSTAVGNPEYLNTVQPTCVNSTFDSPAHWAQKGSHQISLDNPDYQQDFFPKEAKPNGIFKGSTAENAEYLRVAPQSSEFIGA
Chain of Dickkopf-related protein 1 (Homo sapiens) (O94907 whole entry, looked up): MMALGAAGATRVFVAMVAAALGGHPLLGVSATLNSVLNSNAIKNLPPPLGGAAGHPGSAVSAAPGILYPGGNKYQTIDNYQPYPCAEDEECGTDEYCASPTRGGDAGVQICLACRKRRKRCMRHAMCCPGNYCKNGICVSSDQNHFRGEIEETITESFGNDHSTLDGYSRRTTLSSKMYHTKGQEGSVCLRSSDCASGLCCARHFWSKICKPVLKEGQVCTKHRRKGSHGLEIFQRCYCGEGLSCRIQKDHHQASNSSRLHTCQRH
Chain of Torsin-1A-interacting protein 2 (Homo sapiens) (Q8NFQ8 whole entry, looked up): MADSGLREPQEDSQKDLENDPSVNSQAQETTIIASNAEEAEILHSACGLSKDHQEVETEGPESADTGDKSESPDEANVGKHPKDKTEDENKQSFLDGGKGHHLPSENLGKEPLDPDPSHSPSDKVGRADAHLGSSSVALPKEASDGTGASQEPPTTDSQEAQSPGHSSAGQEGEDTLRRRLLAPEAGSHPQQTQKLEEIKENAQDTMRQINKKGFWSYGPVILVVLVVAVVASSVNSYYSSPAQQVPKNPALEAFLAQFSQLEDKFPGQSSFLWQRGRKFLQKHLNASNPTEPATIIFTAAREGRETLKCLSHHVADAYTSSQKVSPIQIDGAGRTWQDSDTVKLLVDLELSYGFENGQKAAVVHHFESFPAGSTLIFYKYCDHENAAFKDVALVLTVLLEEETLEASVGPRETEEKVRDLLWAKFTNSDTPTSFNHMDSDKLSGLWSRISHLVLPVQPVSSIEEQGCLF
Chain of Fibroblast growth factor 10 (Homo sapiens) (O15520 whole entry, looked up): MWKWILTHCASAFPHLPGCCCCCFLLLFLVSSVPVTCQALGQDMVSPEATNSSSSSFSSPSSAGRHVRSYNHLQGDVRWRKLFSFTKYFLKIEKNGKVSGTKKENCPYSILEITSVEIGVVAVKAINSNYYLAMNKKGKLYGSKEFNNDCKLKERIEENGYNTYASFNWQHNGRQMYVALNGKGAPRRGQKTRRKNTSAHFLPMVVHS
Chain of Follistatin-related protein 3 (Homo sapiens) (O95633 whole entry, looked up): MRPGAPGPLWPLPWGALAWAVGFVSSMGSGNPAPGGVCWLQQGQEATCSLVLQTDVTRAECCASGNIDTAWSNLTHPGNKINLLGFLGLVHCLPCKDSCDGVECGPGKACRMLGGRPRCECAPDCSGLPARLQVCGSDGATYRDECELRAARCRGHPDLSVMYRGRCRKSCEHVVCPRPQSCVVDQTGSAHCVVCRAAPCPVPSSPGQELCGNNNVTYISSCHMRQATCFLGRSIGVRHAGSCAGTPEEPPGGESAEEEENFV

SMILES | composite z-score [1] | z-score [2] | z-score [3] | z-score [4] | composite z-score [5] | z-score [6] | composite z-score [7] | composite z-score [8] | composite z-score [9] | composite z-score [10] | composite z-score [11] | composite z-score [12] | composite z-score [13] | z-score [14] | composite z-score [15] | composite z-score [16] | composite z-score [17] | composite z-score [18] | composite z-score [19] | composite z-score [20]
C=C[C@@H](C)[C@@H](OC(=O)Nc1ccc(SC)cc1)c1ccc(OCCO)cc1 | 1.19 | 0.222 (inactive) | -1.58 (inactive) | -0.31 (inactive) | 1.92 | 1.41 (inactive) | -0.106 | 0.172 | 0.194 | 0.0348 | 1.4 | -0.289 | 0.753 | -1.01 (inactive) | 0.472 | 0.335 | 0.0159 | 0.426 | -0.185 | 0.0303
COc1cc(CO)cc(I)c1O[C@H]1C=C(C(=O)NCCO)C[C@@H](NCC2CCCCC2)[C@@H]1O | 0.332 | -1.94 (inactive) | -0.883 (inactive) | -0.999 (inactive) | 2.65 | 1.69 (inactive) | -0.0719 | 0.323 | 0.793 | -0.067 | 0.587 | -0.155 | -0.103 | -0.47 (inactive) | 0.536 | 0.0102 | 0.151 | 0.607 | 0.502 | 0.328
CN(C)CCCNC(=O)[C@@H]1c2ccccc2C(=O)N(C2CCCCC2)[C@H]1c1ccc(CO)cc1 | 1.55 | 0.154 (inactive) | -1.13 (inactive) | -1.02 (inactive) | 3.08 | 0.37 (inactive) | -0.118 | 0.98 | 1.03 | 0.251 | 1.37 | 0.229 | 0.11 | 1.39 (inactive) | 1.43 | 1.32 | 0.758 | 1.53 | 1.15 | 0.106
C=C(C)C1CCC(C(O)C2C=CC3C(=O)N(C)C(=O)C3N2Nc2cc(OC)c(OC)c(OC)c2)CC1 (stereo not given) | 1.51 | 0.367 (inactive) | 0.458 (inactive) | 0.0769 (inactive) | 3.28 | -1.37 (inactive) | 0.0361 | 0.205 | 1.02 | 0.0763 | 0.506 | 0.005 | 0.422 | 0.719 (inactive) | 0.755 | 1.17 | 0.885 | 1.15 | 0.519 | 1.11
CCOC(=O)C=Cc1ccccc1O | 0.697 | -23.9 (active) | -9.67 (active) | -1.89 (inactive) | 1.44 | 0.354 (inactive) | -0.0432 | -0.0491 | 0.947 | 0.0594 | 0.109 | -0.0604 | 0.329 | -1.74 (inactive) | 0.278 | 0.513 | 0.363 | 0.435 | -0.0242 | 0.75
